According to PubChem BioAssay AID652154 (Broad Institute, 2013):
About 4,200 (1.2%) of roughly 360,000 compounds were called active.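 How the source made its calls: active means mean replicate inhibition at least 60% with every replicate also reaching 60%; inconclusive means only one of the two criteria is met; inactive means mean below 60% and not all replicates reaching 60%.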 For the sample, actives were picked, then their nearest neighbours and some compounds at random.

Assay: inhibitors of PAX8-driven TPO luciferase reporter, primary screen, RMG-I cells, single concentration (AID 652154);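 further: luciferase light reporting Pax8 driven TPO promoter activity; plate controls were median of neutral control wells for no effect and mitoxantrone controls for full effect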
Conditions: SteadyGlo, 24 h, at 12.6 µM, active compounds read high

Structure (SMILES) | inhibition
C[C@@H]1CN([C@@H](C)CO)C(=O)c2cccc(NS(=O)(=O)c3cn(C)cn3)c2O[C@@H]1CN(C)Cc1ccc(Cl)c(Cl)c1 | -5.72% (inactive)
CCCCc1c(-c2ccc(Cl)cc2)ncn1CCc1ccccc1OC | 33.1% (inactive)
O=C(COc1ccc(-n2cnnn2)cc1)Nc1ccccc1Cl | -3.21% (inactive)
CC1Cc2ccccc2N1C(=O)CSc1nnc(-c2ccc(S(=O)(=O)N3CCCC3)cc2)n1C (stereo not drawn) | 20.8% (inactive)
C[C@H](CO)N1C[C@H](C)[C@H](CN(C)Cc2ccc(Cl)c(Cl)c2)OCCCC[C@H](C)Oc2ccc(NC(=O)NC3CCCCC3)cc2C1=O | 92.7% (active)
CC(OC(=O)/C=C/c1ccccc1)C(=O)NC1CCCCC1C (stereo not drawn) | -9.75% (inactive)
CC1(C)CC(N2CCN(C(c3ccccc3)c3ccccc3)CC2)=CC(=[N+]2CCCCC2)C1 | 94.1% (active)
Cc1ccc(-c2csc(NC(=O)C3=COCCO3)n2)cc1C | -109% (inactive)
Cc1ccccc1-c1ccc([C@@H]2[C@H](CO)N3CCCCN(S(=O)(=O)c4ccc(F)cc4)C[C@@H]23)cc1 | -34.4% (inactive)
O=c1[nH]c2cccnc2n(CCNc2ncc(C(F)(F)F)cc2Cl)c1=O | -4.25% (inactive)
C/C=C/c1ccc([C@H]2[C@@H](C#N)N(C(=O)CN3CCOCC3)[C@@H]2CO)cc1 | -6.35% (inactive)
CCCC#Cc1ccc([C@H]2[C@@H](CO)N3CCCCN(S(=O)(=O)CC)C[C@H]23)cc1 | 6.07% (inactive)
CCCNC(=O)N1[C@H](CNC(C)=O)[C@@H](c2ccc(C3=CCCC3)cc2)[C@@H]1CO | -5.47% (inactive)
COc1cccc2sc(N(CCCN(C)C)C(=O)CCS(=O)(=O)c3ccccc3)nc12 | 97.8% (active)
O=C(C1CCCC1)N1CCCCN2[C@@H](CO)[C@H](c3ccc(-c4cccc(F)c4)cc3)[C@@H]2C1 | 6.9% (inactive)
Cn1cnc(S(=O)(=O)N2C[C@H](O)COC[C@@H]3O[C@H](CC(=O)NC4CCCC4)CC[C@H]32)c1 | -34% (inactive)
Cn1c(=O)n(C)c2cc(C(=O)Nc3ccc(Br)cc3)ccc21 | -6.12% (inactive)
CCCNC(=O)C[C@H]1CC[C@H]2[C@@H](COc3ccc(NC(=O)Nc4c(C)noc4C)cc3C(=O)N2C)O1 | -6.6% (inactive)
C[C@@H]1CCCCO[C@@H](CN(C)Cc2ccccc2)[C@H](C)CN([C@H](C)CO)C(=O)c2cc(NC(=O)Nc3cccc4ccccc34)ccc2O1 | 73.4% (active)
CO[C@@H]1CC[C@H]2CCN(C)C(=O)C[C@@H](c3ccccc3)CN(C)C(=O)c3cc(C#N)ccc3OC[C@@H]1O2 | 5.74% (inactive)
COc1cccc(CNC(=O)C[C@H]2CC[C@@H](NC(=O)C3CCC3)[C@@H](CO)O2)c1 | -6.76% (inactive)

Structure (SMILES) | inhibition
C[C@@H]1CN([C@@H](C)CO)S(=O)(=O)c2ccc(C#Cc3ccccc3F)cc2O[C@H]1CN(C)C(=O)c1ccc2c(c1)OCO2 | 101% (active)
COC(=O)C(CC#Cc1ccc2c(c1)[C@]1(C(=O)N2)[C@H](c2ccc(O)cc2)N2[C@H](c3ccccc3)[C@H](c3ccccc3)OC(=O)[C@H]2[C@@H]1C(=O)NC[C@H](O)c1ccccc1)C(=O)OC | -24.8% (inactive)
C[C@@H]1CCCCO[C@@H](CN(C)C(=O)C2CCCCC2)[C@H](C)CN([C@H](C)CO)C(=O)c2cc(NC(=O)Cc3ccccc3)ccc2O1 | -7.3% (inactive)
CC(=O)N1[C@H](CO)[C@H](c2ccc(-c3ccccc3)cc2)[C@H]1CNC(=O)C1CC1 | -4.5% (inactive)
C[C@H]1CN([C@@H](C)CO)S(=O)(=O)c2ccc(-c3cccc(C#N)c3)cc2O[C@H]1CN(C)C(=O)c1ccccc1 | 15.6% (inactive)
CS(=O)(=O)N1CCc2cc(C(=O)Nc3ccccc3)ccc21 | -94% (inactive)
C[C@H](CO)N1C[C@H](C)[C@@H](CN(C)C(=O)Nc2ccc3c(c2)OCO3)OCCCC[C@H](C)Oc2ccc(NC(=O)Nc3ccc4c(c3)OCO4)cc2C1=O | 12% (inactive)
COc1ccccc1C#Cc1ccc([C@@H]2[C@H](CO)N3CCCCN(C(=O)C4CCCC4)C[C@@H]23)cc1 | -8.82% (inactive)
COc1cccc(CN(C)C[C@H]2OCc3ccccc3-c3c(n(C)c4ccccc34)C(=O)N([C@@H](C)CO)C[C@@H]2C)c1 | 11% (inactive)
C[C@@H]1CN([C@H](C)CO)S(=O)(=O)c2ccc(C#CC3CCCC3)cc2O[C@@H]1CN(C)C(=O)Cc1ccncc1 | 90.6% (active)
C[C@@H]1CN([C@H](C)CO)C(=O)c2cc(Br)cnc2O[C@@H]1CN(C)C(=O)Nc1ccc(F)cc1 | 9.97% (inactive)
Cc1cc(=O)c2ccc(NC(=O)c3ccccc3)cc2[nH]1 | -7.38% (inactive)
Cn1c(CC(=O)NNC(=O)c2ccccc2F)nc2ccccc21 | 74.1% (active)
Cn1c(CCN2CCCC2)nc2cc(NS(=O)(=O)c3ccccc3)ccc21 | 119% (active)
COc1cc2ccccc2cc1C(=O)Nc1ccccc1C | -95.1% (inactive)
COc1ccc(S(=O)(=O)N(C)C[C@H]2Oc3c(NC(=O)C4CCOCC4)cccc3C(=O)N([C@@H](C)CO)C[C@@H]2C)cc1 | -8.86% (inactive)
N#C[C@@H]1N[C@@H](CO)[C@@H]1c1ccc(C#Cc2ccccc2F)cc1 | -118% (inactive)
C[C@H](CO)N1C[C@H](C)[C@@H](CN(C)Cc2ccccn2)Oc2ncc(-c3cccc(F)c3)cc2C1=O | -0.625% (inactive)
CC(C)NC(=O)N(C)C[C@@H]1Oc2ccc(N(C)C)cc2CC(=O)N([C@H](C)CO)C[C@@H]1C | -4.65% (inactive)
Cc1cc(OC(=O)NCCc2ccc(F)cc2)ccc1F | -1.24% (inactive)
CS(=O)(=O)N(Cc1ccc(Cl)cc1)c1ccc(C(=O)NCCSCc2ccco2)cc1 | 61.6% (active)

Structure (SMILES) | inhibition
CCCNC(=O)C[C@H]1CC[C@H]2[C@H](COc3ccc(NC(=O)CC)cc3C(=O)N2C)O1 | -14.6% (inactive)
COc1ccc(NC(=O)Nc2ccc3c(c2)C(=O)N([C@@H](C)CO)C[C@H](C)[C@@H](CN(C)C(=O)NC2CCCCC2)O3)cc1 | -4.33% (inactive)
C[C@@H]1CN([C@@H](C)CO)C(=O)c2cc(NC(=O)CCN3CCOCC3)ccc2O[C@H]1CN(C)C(=O)NC1CCCCC1 | -13.4% (inactive)
COc1cccc(C#Cc2ccc([C@H]3[C@@H](CO)N(C(=O)c4ccccn4)[C@H]3C#N)cc2)c1 | 92.4% (active)
CSc1nc(-c2ccccc2)nc(C(Cl)Cl)n1 | 99.3% (active)
Cc1ccc(-c2cc(C(=O)N/N=C/C=C/c3ccccc3)n[nH]2)o1 | 47.7% (inactive)
COc1cccc(-n2c(=S)[nH]c3c(oc4ccccc43)c2=O)c1 | 3.59% (inactive)
CCOc1cc(C(=O)N2CCc3cc(OC)c(OC)cc3C2)ccc1OC(F)F | 86.2% (active)
Cc1ccc(C)c(S(=O)(=O)N2CCN(CC(=O)Nc3ccc([N+](=O)[O-])cc3)CC2)c1 | 6.46% (inactive)
C[C@H]1CN([C@@H](C)CO)C(=O)c2cccc(NS(=O)(=O)c3ccc(Cl)cc3)c2O[C@H]1CN(C)Cc1ccc2c(c1)OCO2 | 4.78% (inactive)
O=C1NC(c2cc3c(cc2Cl)OCO3)Oc2ccccc21 (stereo not drawn) | -6.52% (inactive)
N#Cc1cccc(-c2ccc([C@H]3[C@@H](CO)N4CCCCN(C(=O)Nc5ccccc5)C[C@H]34)cc2)c1 | -12.5% (inactive)
Cc1noc(C)c1S(=O)(=O)Nc1ccc2c(c1)CC(=O)N([C@@H](C)CO)C[C@@H](C)[C@@H](CN(C)C(=O)Nc1ccc(C(F)(F)F)cc1)O2 | 4.57% (inactive)
COC(=O)[C@@]1(Cc2ccc(F)cc2)[C@H]2c3cc(C(=O)N4CCCC4)n(C[C@H](O)CO)c3C[C@H]2CN1C(=O)c1ccccc1 | 0.0525% (inactive)
COc1ccc(NC(=O)Nc2ccc3c(c2)[C@@H]2C[C@H](CC(=O)N[C@@H](C)c4ccccc4)O[C@@H](CO)[C@@H]2O3)cc1 | -20.1% (inactive)
CNC[C@H]1Oc2ccc(NC(=O)Nc3ccc4c(c3)OCO4)cc2CC(=O)N([C@H](C)CO)C[C@H]1C | 2.09% (inactive)
C/C=C/c1ccc([C@H]2[C@@H](CNC(=O)NC(C)C)N(C(=O)C3CCC3)[C@H]2CO)cc1 | 6.6% (inactive)
C/C=C/c1ccc(C2[C@H]3CNC[C@@H]2N3C(=O)Nc2cc(F)ccc2F)cc1 (stereo partly drawn) | -0.3% (inactive)
CNC(=O)C1CCN(S(=O)(=O)c2c(C)noc2/C=C/c2cccc(C)c2)CC1 | -0.657% (inactive)
C[C@@H]1CN([C@H](C)CO)C(=O)c2cc(C#CCN(C)C)cnc2O[C@H]1CN(C)C(=O)Cc1ccncc1 | -16.9% (inactive)
COc1ccc(NC(=O)O[C@H]2[C@H](OC(=O)Nc3ccc4c(c3)OCO4)[C@@H](OC(=O)Nc3ccc4c(c3)OCO4)[C@@H](OC)O[C@@H]2CO)cc1 | 14.1% (inactive)
